Experimental data published in the supplement of paper PMC8728848.
About 410 targets per protein were measured; listed, in parts, are those with the strongest signals and a random draw of the rest.

Key:
Assay in all cases: glycan array binding signal (z-score within array); higher = stronger binding
Details in all cases: glycan notation: IUPAC condensed, linker removed
[1] = target: Gal6S(b1-4)GlcNAc6S
Outline: (§1)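 Glycan array data came from 3228 arrays in the Consortium for Functional Glycomics database, and only arrays with an available protein sequence were kept. Glycan names were put into IUPAC-condensed notation, and columns mapping to the same glycan were averaged. The binding signal is a within-array Z-score, averaged across arrays of one protein sequence run at different concentrations or buffers and across linkers. A negative Z-score can be read as non-binding.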

[2] = target: GalNAc(b1-3)Gal(a1-4)Gal(b1-4)GlcNAc(b1-3)Gal(b1-4)Glc
Outline: as §1

[3] = target: GalNAc4S6S(b1-4)GlcNAc
Outline: as §1

[4] = target: Glc(b1-4)Glc
Outline: as §1

[5] = target: GlcA(b1-6)Gal
Outline: as §1

[6] = target: GlcNAc(a1-4)Gal(b1-4)GalNAc
Outline: as §1

[7] = target: GlcNAc(b1-2)[GlcNAc(b1-6)]Man(a1-6)[GlcNAc(b1-2)Man(a1-3)]Man(b1-4)GlcNAc(b1-4)GlcNAc
Outline: as §1

[8] = target: GlcNAc(b1-2)[GlcNAc(b1-6)]Man(a1-6)[GlcNAc(b1-4)][GlcNAc(b1-2)Man(a1-3)]Man(b1-4)GlcNAc(b1-4)GlcNAc
Outline: as §1

[9] = target: GlcNAc(b1-4)GlcNAc(b1-4)GlcNAc(b1-4)GlcNAc(b1-4)GlcNAc(b1-4)GlcNAc
Outline: as §1

[10] = target: Kdn(a2-3)Gal(b1-3)GalNAc
Outline: as §1

[11] = target: Man(a1-2)Man(a1-3)[Man(a1-6)]Man(a1-6)[Man(a1-2)Man(a1-3)]Man(b1-4)GlcNAc(b1-4)GlcNAc
Outline: as §1

[12] = target: Neu5Ac(a2-3)Gal(b1-3)GlcNAc6S
Outline: as §1

[13] = target: Neu5Ac(a2-3)Gal(b1-3)[GlcNAc(b1-6)]GalNAc
Outline: as §1

[14] = target: Neu5Ac(a2-3)Gal(b1-3)[Neu5Ac(a2-6)]GlcNAc(b1-3)[Fuc(a1-3)[Gal(b1-4)]GlcNAc(b1-6)]Gal(b1-4)Glc
Outline: as §1

[15] = target: Neu5Ac(a2-3)Gal(b1-4)Glc
Outline: as §1

[16] = target: Neu5Ac(a2-3)Gal(b1-4)GlcNAc(b1-2)Man
Outline: as §1

[17] = target: Neu5Ac(a2-3)Gal(b1-4)GlcNAc(b1-3)Gal(b1-4)GlcNAc(b1-2)Man(a1-3)[Neu5Ac(a2-3)Gal(b1-4)GlcNAc(b1-3)Gal(b1-4)GlcNAc(b1-2)Man(a1-6)]Man(b1-4)GlcNAc(b1-4)GlcNAc
Outline: as §1

[18] = target: Neu5Ac(a2-3)Gal(b1-4)GlcNAc(b1-3)Gal(b1-4)GlcNAc(b1-3)Gal(b1-4)GlcNAc(b1-2)Man(a1-3)[Neu5Ac(a2-3)Gal(b1-4)GlcNAc(b1-3)Gal(b1-4)GlcNAc(b1-3)Gal(b1-4)GlcNAc(b1-2)Man(a1-6)]GalNAc
Outline: as §1

[19] = target: Neu5Ac(a2-3)Gal(b1-4)GlcNAc(b1-3)[Neu5Ac(a2-3)Gal(b1-4)GlcNAc(b1-6)]GalNAc
Outline: as §1

[20] = target: Neu5Ac(a2-3)Gal(b1-4)[Fuc(a1-3)]GlcNAc(b1-2)Man
Outline: as §1

[21] = target: Neu5Ac(a2-6)Gal(b1-4)GlcNAc(b1-2)Man(a1-3)[GlcNAc(b1-2)Man(a1-6)]Man(b1-4)GlcNAc(b1-4)GlcNAc
Outline: as §1

[22] = target: Neu5Ac(a2-6)Gal(b1-4)GlcNAc(b1-2)Man(a1-3)[Neu5Ac(a2-3)Gal(b1-4)GlcNAc(b1-2)Man(a1-6)]Man(b1-4)GlcNAc(b1-4)GlcNAc
Outline: as §1

[23] = target: Neu5Ac(a2-6)Gal(b1-4)GlcNAc(b1-2)Man(a1-3)[Neu5Ac(a2-6)Gal(b1-4)GlcNAc(b1-2)Man(a1-6)]Man(b1-4)GlcNAc(b1-4)[Fuc(a1-6)]GlcNAc
Outline: as §1

[24] = target: Neu5Ac(a2-6)Gal(b1-4)GlcNAc6S
Outline: as §1

[25] = target: Neu5Ac(a2-6)GlcNAc(b1-4)GlcNAc(b1-4)GlcNAc
Outline: as §1

[26] = target: Neu5Ac(a2-8)Neu5Gc(a2-3)Gal(b1-4)GlcNAc
Outline: as §1

[27] = target: Neu5Ac9Ac(a2-3)Gal(b1-4)GlcNAc
Outline: as §1

[28] = target: Neu5Ac9Ac(a2-6)Gal(b1-4)GlcNAc
Outline: as §1

[29] = target: Neu5Gc(a2-3)Gal(b1-4)GlcNAc
Outline: as §1

B1: Epa2 (Candida glabrata) (protein)
chain: MGSSHHHHHHSSGLVPRGSHMASSKDPTSFPMGCSPQVLKTQPGLAVKLYSYGHPVPGCAYNTYQYPDFPRSGYKKERKLADITGVNGRIDIDLKPNDPCRVLSGNLPSNYNYQNTLTYTNFTMILYGYFQPKVTGYHTFNLEADDLLFMNLGAGNAFDCCRAESTLDNFGNYQSYSIWGTDKATADLTVFLVSGIYYPIRLFYVNRDNNAVLDFSFSTEFNKEIIHDFTSYFFSASDEEQCPGNI
[1]
  glycan array binding signal (z-score): 2.81
[2]
  glycan array binding signal (z-score): 1.03
[3]
  glycan array binding signal (z-score): 0.176
[4]
  glycan array binding signal (z-score): 0.058
[5]
  glycan array binding signal (z-score): 0.586
[6]
  glycan array binding signal (z-score): -0.65
[7]
  glycan array binding signal (z-score): -0.896
[8]
  glycan array binding signal (z-score): -0.884
[9]
  glycan array binding signal (z-score): -0.072
[10]
  glycan array binding signal (z-score): 2.25
[11]
  glycan array binding signal (z-score): -1.18
[12]
  glycan array binding signal (z-score): 0.604
[13]
  glycan array binding signal (z-score): -0.044
[14]
  glycan array binding signal (z-score): 0.369
[15]
  glycan array binding signal (z-score): 0.776
[16]
  glycan array binding signal (z-score): 3.5
[17]
  glycan array binding signal (z-score): 0.377
[18]
  glycan array binding signal (z-score): 2.23
[19]
  glycan array binding signal (z-score): 3.03
[20]
  glycan array binding signal (z-score): -0.325
[21]
  glycan array binding signal (z-score): -0.681
[22]
  glycan array binding signal (z-score): -0.821
[23]
  glycan array binding signal (z-score): -0.149
[24]
  glycan array binding signal (z-score): -0.614
[25]
  glycan array binding signal (z-score): -0.626
[26]
  glycan array binding signal (z-score): -1.11
[27]
  glycan array binding signal (z-score): -0.074
[28]
  glycan array binding signal (z-score): -0.169
[29]
  glycan array binding signal (z-score): -0.248
